Structures are written as SMILES. “And” between values parts separate entries of the source, which are not always exact repeats. Identical values can stand only once. Results filed as inconclusive are left out. A structure can be active in one record and inactive in another. The source made the active and inactive calls. Unless noted, the call rests on the fitted dose curve.

Experimental findings from PubChem BioAssay (Tox21) are described below.

A short description of test [1]: qHTS assay to identify small molecule antagonists of the vitamin D receptor (VDR) signaling pathway - cell viability counter screen (AID 743225; active means well fitted curve in the direction sought with a large enough effect in the repeat runs; an effect the other way counts as inactive or inconclusive; further: nearly all actives have a fitted effect of over 50% in size). The procedure, abridged: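 HEK293T VDR-bla; cpd + 1a,25-(OH)2D3 3 nM final, 16 h 37C/5% CO2; B/G FRET substrate 2 h RT; then CellTiter-Glo 30 min RT, luminescence.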
The nature of test [2]: qHTS assay to identify small molecule agonists of the NFkB signaling pathway (AID 1159509; active means well fitted curve in the direction sought with a large enough effect in the signal ratio in the repeat runs, not every such curve was filed as active; the % refers to the signal ratio; further: series mostly up to about 61 µM). An outline of the steps:
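Pathway activation was measured in ME-180 cells stably expressing beta-lactamase under NF-kB response element control. Substrate cleavage was read as the 460/530 nm emission shift after 5 hr compound incubation.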
In general terms: In qHTS, concentration-response curves come from the screen itself.

Test [3] can be described thus: qHTS assay to identify small molecule agonists of the NFkB signaling pathway - cell viability counter screen (AID 1159515). Further: nearly all actives have a fitted effect of over 55% in size. Further: potency means the concentration at half of the fitted maximal effect. The procedure, abridged: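 Read by CellTiter-Glo luminescence (30 min, room temperature) in the wells also used for the beta-lactamase FRET read. ME-180 NFkB-bla cells at 2,000 per well were plated overnight, then exposed to compound for 5 hr at 37 C.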

Test [4] is described as follows: qHTS assay to identify small molecule agonists of the endoplasmic reticulum stress response signaling pathway (AID 1159516; active means well fitted activation curve with a large enough effect in the signal ratio in the repeat runs, not every such curve was filed as active; the % refers to the signal ratio). An outline of the steps:
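Ratiometric FRET readout (405 nm excitation; 460 and 530 nm emission) of a beta-lactamase gene driven by the ER stress response element, after 2 hr substrate loading. HeLa ESRE-bla cells were seeded overnight and treated with compounds for only 5 hr at 37 C.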

Test [5] can be described thus: qHTS assay to identify small molecule agonists of the endoplasmic reticulum stress response signaling pathway - cell viability counter screen (AID 1159517). Further: series mostly up to about 61 µM; nearly all actives have a fitted effect of over 50% in size. An outline of the steps: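 In parallel with the ESRE reporter read, cytotoxicity was scored by CellTiter-Glo luminescence (30 min, room temperature) on HeLa ESRE-bla cells dosed for 5 hr.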
Test [6] can be described thus: qHTS assay to identify small molecule antagonists of the retinoid-related orphan receptor gamma (ROR-gamma) signaling pathway - cell viability counter screen (AID 1159520; active means well fitted curve in the direction sought with a large enough effect in the repeat runs; an effect the other way counts as inactive or inconclusive; further: nearly all actives have a fitted effect of over 50% in size; further: potency means the concentration at half of the fitted maximal effect). An outline of the steps: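 Tet-on ROR gamma CHO cells were given compounds for 2 hr, then doxycycline hyclate at 1 uM final, and incubated 16 hr at 37 C. Viability was measured as ATP content by CellTiter-Glo luminescence.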

For test [7], the target named is Nuclear receptor ROR-gamma (Homo sapiens) (UniProt P51449). The test is described as follows: qHTS assay to identify small molecule antagonists of the retinoid-related orphan receptor gamma (ROR-gamma) signaling pathway (AID 1159521; active means well fitted curve in the direction sought with a large enough effect in the repeat runs; an effect the other way counts as inactive or inconclusive; further: nearly all actives have a fitted effect of over 50% in size; further: potency means the concentration at half of the fitted maximal effect). An outline of the steps:
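Cells were plated, rested 4 h at 37 C, exposed to compounds for 2 h, then given 1 uM final doxycycline hyclate to induce RORγ expression. After 16 h, ONE-Glo luminescence from the ROR response element reporter was measured.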

Test [8] in a line: qHTS assay to identify small molecule agonists of the AP-1 signaling pathway - cell viability counter screen (AID 1159525). Further: nearly all actives have a fitted effect of over 55% in size. The procedure, abridged:
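Same-well cytotoxicity counter screen of the Tox21 10K library in ME-180 cells. The readout is ATP-dependent luminescence after 5 h compound treatment. Data are normalised to DMSO and tetra n-octyl ammonium bromide controls.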

A short description of test [9]: qHTS assay to identify small molecule agonists of the AP-1 signaling pathway (AID 1159526).
The target in test [10] is Retinoic acid receptor RXR-alpha (Homo sapiens) (UniProt P19793). The test is described as follows: qHTS assay to identify small molecule agonists of the RXR signaling pathway (AID 1159527). Further: nearly all actives have a fitted effect of over 35% in size. Further: potency means the concentration at half of the fitted maximal effect. The procedure, abridged: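 Cells plated at 2,000/well, rested 5 hr at 37 C, pin-dosed with DMSO compound solutions, incubated 16 hr, then loaded with B/G FRET substrate for 2 hr at RT before dual-emission fluorescence reading.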
Chain of Retinoic acid receptor RXR-alpha (Homo sapiens) (P19793 whole entry, looked up): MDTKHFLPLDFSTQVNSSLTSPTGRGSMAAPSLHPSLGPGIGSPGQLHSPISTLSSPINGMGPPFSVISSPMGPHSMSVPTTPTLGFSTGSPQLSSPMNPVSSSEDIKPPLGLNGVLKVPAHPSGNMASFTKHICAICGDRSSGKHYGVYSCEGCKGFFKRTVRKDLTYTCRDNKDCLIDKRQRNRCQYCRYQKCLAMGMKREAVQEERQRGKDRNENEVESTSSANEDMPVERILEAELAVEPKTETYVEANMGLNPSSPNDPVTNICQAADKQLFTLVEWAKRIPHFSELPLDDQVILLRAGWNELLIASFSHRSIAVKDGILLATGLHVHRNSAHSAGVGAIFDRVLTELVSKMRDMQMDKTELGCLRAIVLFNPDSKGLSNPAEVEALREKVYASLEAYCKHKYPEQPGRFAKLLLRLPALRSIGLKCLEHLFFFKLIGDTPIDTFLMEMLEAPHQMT

Turning to `CC1(C)C(C=C(Cl)Cl)C1C(=O)OC(C#N)c1cccc(Oc2ccccc2)c1` (stereo not given), the Potency entry in [1], in test [3], in test [5], in [6], in test [7] and in [8] was “inactive” in each case. Moreover, in test [10], the Potency result was “inactive”. Besides, the call in test [2], in test [4] and in test [9] was inactive.
Regarding `O=S(=O)(Oc1ccc(Cl)cc1)c1ccc(Cl)cc1`, the Potency entry in [1], in test [3], in test [5], in test [6], in [7] and in test [8] was “inactive” throughout. The outcome in test [2], in [4] and in [9] was inactive.
For the molecule `COP(=O)(OC)OC`, the Potency result in test [1], in test [3], in [5], in test [6], in test [7] and in test [8] was “inactive” throughout. For the same molecule, in test [10], the Potency entry was “inactive”. The call in test [2], in test [4] and in test [9] was inactive.
In the case of `Nc1cccnc1`, the Potency result in test [1], in [3], in test [5], in test [6], in [7] and in test [8] was “inactive” in each case. Also, the Potency entry in [10] was “inactive”. For the same molecule, the call in test [2], in test [4] and in [9] was inactive.
`CCCCC(CC)COC(=O)c1ccc(C(=O)OCC(CC)CCCC)c(C(=O)OCC(CC)CCCC)c1` (stereo not given): the Potency entry in test [1], in test [3], in test [5], in test [6], in test [7] and in test [8] was “inactive” in each case. The Potency entry in [10] was “inactive”. The result in test [2], in [4] and in [9] was inactive.
Turning to `CCCCNC(=O)n1c(NC(=O)OC)nc2ccccc21`, the Potency result in test [1], in test [3], in [5], in test [6], in test [7] and in test [8] was “inactive” in each case. Further, the Potency entry in test [10] is “inactive”. The molecule was classed as inactive in test [2], in test [4] and in test [9].
Regarding `C#C[C@]1(O)CC[C@H]2[C@@H]3CCC4=CC(=O)CC[C@]4(C)[C@H]3CC[C@@]21C`, the Potency result in [1], in test [3], in test [5], in test [6], in [7] and in test [8] was “inactive” each time. The outcome in [2], in test [4] and in [9] was inactive.
In the case of `CCCCOCCOP(=O)(OCCOCCCC)OCCOCCCC`, the call in test [2], in [4] and in test [9] was inactive. Further, the Potency entry in [3], in test [5], in [6], in [7], in [8] and in test [10] was “inactive” throughout.
Consider `NCc1cccnc1`, for which the Potency entry in test [1], in [3], in test [5], in test [6], in test [7] and in test [8] was “inactive” throughout. Further, the Potency entry in test [10] is “inactive”. Also, the molecule was classed as inactive in [2], in test [4] and in test [9].
Consider `CNC(=O)N(C)c1nnc(C(C)(C)C)s1`, for which the Potency result in test [1], in test [3], in test [5], in test [6], in test [7] and in test [8] was “inactive” each time. Further, in test [10], the Potency entry was “inactive”. Moreover, the call in test [2], in test [4] and in test [9] was inactive.
`CCC(C)c1ccc(O)cc1` (stereo not given): the Potency result in test [1], in [3], in test [5], in test [6], in test [7] and in test [8] was “inactive” each time. Besides, the Potency entry in test [10] was “inactive”. For the same molecule, the outcome in test [2], in [4] and in [9] was inactive.
Take `c1ccc(N=Nc2ccccc2)cc1`: the Potency entry in [1], in [3], in test [5], in test [6], in test [7] and in test [8] was “inactive” each time. The Potency result in test [10] was “inactive”. Also, the call in test [2], in test [4] and in test [9] was inactive.
In the case of `Cc1ccccc1[N+](=O)[O-]`, the Potency entry in test [1], in test [3], in test [5], in test [6], in test [7] and in test [8] was “inactive” throughout. For the same molecule, the Potency result in test [10] is “inactive”. Moreover, the result in test [2], in test [4] and in [9] was inactive.
On to `ClC1C(Cl)C(Cl)C(Cl)C(Cl)C1Cl` (stereo not given), for which the Potency entry in test [1], in test [5], in test [6], in test [8] and in test [10] was “inactive” each time. Moreover, the call in [2], in test [4] and in [9] was inactive. Further, in test [3], the Potency was 55.4 µM (active) and inactive.
Take `O=P(O)(O)CCCl`: the Potency result in [1], in test [3], in test [5], in test [6], in [7] and in test [8] was “inactive” in each case. In addition, in test [10], the Potency entry is “inactive”. Besides, the molecule was called inactive in test [2], in test [4] and in test [9].
For the molecule `O=[N+]([O-])c1cccc2ccccc12`, the Potency entry in [1], in test [3], in test [5], in [6], in test [7] and in [8] was “inactive” each time. Further, in test [10], the Potency entry is “inactive”. Moreover, the outcome in test [2], in test [4] and in test [9] was inactive.
Regarding `CCC(C)c1cc([N+](=O)[O-])cc([N+](=O)[O-])c1O` (stereo not given), the Potency result in [1], in test [3], in [5], in test [6], in [8] and in [10] was “inactive” in each case. The result in [2], in [4] and in test [9] was inactive. The Potency result in test [7] is “inactive and 7.7 µM (active)”.
As for `O=[N+]([O-])c1c(Cl)c(Cl)c(Cl)c(Cl)c1Cl`, the Potency result in test [1], in test [3], in test [5], in test [6], in test [7] and in test [8] was “inactive” each time. Also, the outcome in test [2], in test [4] and in [9] was inactive. For the same molecule, the Potency in [10] was 6.89 µM (active) and inactive.
For `N#CC(Br)Br`, the Potency result in test [1], in [3], in test [5], in test [6], in [7] and in test [8] was “inactive” each time. Besides, in test [10], the Potency result was “inactive”. Besides, the result in test [2], in test [4] and in test [9] was inactive.
For the molecule `Nc1c(Cl)cc([N+](=O)[O-])cc1Cl`, the Potency entry in [1], in test [3], in [5], in test [6], in test [8] and in test [10] was “inactive” in each case. Moreover, the result in [2], in test [4] and in test [9] was inactive. For the same molecule, the Potency result in test [7] is “inactive and 27.3 µM (active)”.
For the molecule `COC(=O)c1sccc1S(=O)(=O)NC(=O)Nc1nc(C)nc(OC)n1`, the Potency entry in test [1], in test [3], in test [5], in test [6], in [8] and in test [10] was “inactive” each time. Also, the molecule was called inactive in test [2], in test [4] and in test [9].
As for `C[C@]12CCC(=O)C(O)=C1CC[C@@H]1[C@@H]2CC[C@]2(C)C(=O)CC[C@@H]12`, the Potency entry in test [1], in test [3], in test [5], in test [6], in test [8] and in test [10] was “inactive” throughout. Besides, the result in [2], in test [4] and in test [9] was inactive. In addition, the Potency in test [7] was 27.3 µM (active) and inactive.
Take `O=C(CCl)c1ccccc1`: the Potency result in test [1], in test [3], in [5], in test [8] and in test [10] was “inactive” in each case. Further, the result in test [2], in test [4] and in test [9] was inactive. The Potency result is “inactive and 61.1 µM (active)” in test [6]; “inactive and 54.5 µM (active)” in test [7].
